# According to PubChem BioAssay (NCATS):
# Inconclusive results are not listed. Activity calls are given as the source filed them. Unless noted, calls follow the shape of the dose curve; as a rule, active = well fitted curve in the direction sought with a large enough effect; inconclusive = small, poorly fitted or top-dose-only effect, or another doubt; inactive = no such curve, though single readings can be large; an effect the other way counts as inactive or inconclusive.
# Legend:
# [1] = Quantitative High-Throughput drug screen in 47 multiple myeloma cell lines against the NCATS MIPE library collection: OPM2_DSMZ cell viability assay (AID 1919872); also: nearly all actives have a fitted effect of over 30% in size; also: potency is read from the fitted curve at half-maximal effect
# Outline: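 CellTiter-Glo luminescence (ATP) after 48 h compound exposure, 37C/5% CO2; 500 cells/well; MIPE 4.0 approved/investigational drugs pinned in; DMSO = 100%, media only = 0% viability.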
# [2] = Quantitative High-Throughput drug screen in 47 multiple myeloma cell lines against the NCATS MIPE library collection: KMS11_JCRBsus cell viability assay (AID 1919873); also: nearly all actives have a fitted effect of over 50% in size; also: potency is read from the fitted curve at half-maximal effect
# Outline: (§1)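 qHTS format: cells plated (500/well), pin-dosed with MIPE 4.0 compounds, kept 48 h at 37 °C. Readout was CellTiter-Glo luminescence, median RLU.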
# [3] = Quantitative High-Throughput drug screen in 47 multiple myeloma cell lines against the NCATS MIPE library collection: KMS28BM_JCRB cell viability assay (AID 1919874); also: nearly all actives have a fitted effect of over 35% in size; also: potency is read from the fitted curve at half-maximal effect
# Outline: as §1
# [4] = qHTS drug screen for cell cycle checkpoint inhibitors in PARPi-resistant BRCA-mutant ovarian cancer cell lines. (AID 1963452; calls by dose curve); settings: PEO1/OlaR viability, CellTiter-Glo luminescence, 96 h, stronger effect = lower value
# Outline: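 PEO1, PEO4 and PEO1/OlaR ovarian cancer cells, 600 per well, exposed 96 h at 37C to a dilution series. Viability read by CellTiter-Glo luminescence, normalized to DMSO and empty wells; activity summarized as Z-AUC.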
# [5] = qHTS for identification of novel therapeutic agents for treatment of microphthalmiaassociated transcription factor (MiT) renal cell carcinoma (RCC) (AID 1963991); settings: CellTiter-Glo, 48 h, stronger effect = lower value
# Outline: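 Viability of three TFE3-fusion renal carcinoma lines measured by CellTiter-Glo after 48 h treatment with each of 1912 compounds at 11 concentrations. Responses scaled between DMSO (100%) and empty wells (0%) before curve fitting.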
# [6] = qHTS profiling for inhibitors of Plasmodium falciparum proliferation (AID 504749); also: nearly all actives have a fitted effect of over 60% in size; also: potency is read from the fitted curve at half-maximal effect;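 as to activity, negative = inhibition: 0% = DMSO vehicle and full inhibition = artemisinin control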; settings: P. falciparum in erythrocytes, SYBR Green DNA, 72 h
# Outline: (§2)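 Quantitative HTS: compounds pinned into medium, infected erythrocytes added (0.3% parasitemia, 2.5% hematocrit), 72 h culture at 37 C under 5% CO2. Saponin/Triton lysis with SYBR Green I, overnight RT, then fluorescence read.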
# 7G8 = test: as above; settings: P. falciparum in erythrocytes, SYBR Green DNA, 72 h; series mostly up to 28.7 µM
# Outline: as §2
# AA1029 = test: as above; settings: P. falciparum in erythrocytes, SYBR Green DNA, 72 h; series mostly up to 28.7 µM
# Outline: as §2
# AS120 = test: as above; settings: P. falciparum in erythrocytes, SYBR Green DNA, 72 h; series mostly up to 28.7 µM
# Outline: as §2
# 3D7 = test: as above; settings: P. falciparum in erythrocytes, SYBR Green DNA, 72 h; series mostly up to 28.7 µM
# Outline: as §2
# [7] = measured here: PEO1 parental Z-AUC
# [8] = TFE3-RCC UOK109 viability, measured here: UOK109 Z-AUC
# [9] = TFE3-RCC viability, measured here: UOK124 Z-AUC
# [10] = TFE3-RCC viability, measured here: UOK145 Z-AUC
# [11] = at 28.7 µM (top of the series), parasite line A
# [12] = at 28.7 µM (top of the series), parasite line B
# [13] = at 12.8 µM (top of the series), parasite line A
# [14] = at 12.8 µM (top of the series), parasite line B
Compound,Potency [1],Potency [2],Potency [3],Z-AUC [4],"Z-AUC [4, 7]",Z-AUC ([4]; measured here: PEO4 Z-AUC),"z-score [5, 8]","z-score [5, 9]","z-score [5, 10]","activity, negative = inhibition [6, 11]","activity, negative = inhibition [6, 12]",Potency (7G8),Potency (AA1029),Potency (AS120),"activity, negative = inhibition [6, 13]","activity, negative = inhibition [6, 14]",Potency (3D7),Potency ([6]; parasite line A),Potency ([6]; parasite line B)
C=C(c1ccc(C(=O)O)cc1)c1cc2c(cc1C)C(C)(C)CCC2(C)C,inactive,inactive,inactive,1.36 (inactive),0.659,0.161,0.216,-0.242,-0.306,-4.04% (inactive),4.75% (inactive),8.91 µM (active),inactive,inactive,,,,,
Oc1ccc(OCc2ccccc2)cc1,inactive,inactive,inactive,0.481 (inactive),0.491,0.0323,1.11,0.685,1.26,,,inactive,inactive,inactive,-21.7% (inactive),-19.8% (inactive),,,
O=C(O)c1cccnc1Nc1cccc(C(F)(F)F)c1,inactive,inactive,inactive,,,,0.327,0.739,0.463,8.39% (inactive),13.5% (inactive),inactive,inactive,inactive,,,inactive,,
Cc1ccc(C)c(OCCCC(C)(C)C(=O)O)c1,inactive,inactive,inactive,1.52 (inactive),1.37,1.5,,,,19.7% (inactive),9.1% (inactive),inactive,inactive,inactive,,,inactive,,
COCCCOc1ccnc(CS(=O)c2nc3ccccc3[nH]2)c1C (stereo not drawn),inactive,inactive,inactive,-0.249 (inactive),-0.578,-0.176,0.673,0.741,0.739,-29% (inactive),-20.3% (inactive),,inactive,inactive,,,inactive,,
CN(C)CCc1c[nH]c2ccc(Cn3cncn3)cc12,inactive,inactive,inactive,,,,0.0634,0.723,0.764,15.9% (inactive),-0.428% (inactive),inactive,inactive,inactive,,,inactive,,
C[C@@H](c1ncncc1F)[C@](O)(Cn1cncn1)c1ccc(F)cc1F,inactive,inactive,,-0.415 (inactive),1.15,0.481,0.104,0.588,0.181,,,,,,,,,,
O=c1oc2cc(O)ccc2s1,inactive,inactive,inactive,0.214 (inactive),0.00456,1.28,0.879,0.455,1.32,-2.41% (inactive),-10.3% (inactive),,inactive,inactive,,,inactive,,
CCOc1cc(CC(=O)N[C@@H](CC(C)C)c2ccccc2N2CCCCC2)ccc1C(=O)O,inactive,inactive,inactive,0.686 (inactive),0.341,0.628,,,,,,inactive,inactive,inactive,4.74% (inactive),10.7% (inactive),inactive,,
CC1(C)CCC(C)(C)c2cc(NC(=O)c3ccc(C(=O)O)cc3)ccc21,inactive,4.18 µM (active),inactive,0.358 (inactive),0.445,-0.341,,,,-1.01% (inactive),-5.09% (inactive),,inactive,inactive,,,inactive,,
NNc1nncc2ccccc12,inactive,inactive,inactive,0.571 (inactive),0.709,0.892,-0.0991,0.525,0.517,,,0.891 µM (active),inactive,,-1.16% (inactive),-10.3% (inactive),,,
COCCCN1CCC(NC(=O)c2cc(Cl)c(N)c3c2OCC3)CC1,inactive,23.5 µM (active),,1.78 (inactive),1.56,1.58,,,,,,,,,,,,,
CC(=O)N1CCN(c2ccc(OC[C@H]3CO[C@](Cn4ccnc4)(c4ccc(Cl)cc4Cl)O3)cc2)CC1,18.7 µM (active),18.7 µM (active),,0.477 (inactive),0.452,0.494,,,,,,,,,,,,,
C[C@]12CCC(=O)C=C1CC[C@@H]1[C@H]2[C@@H](O)C[C@@]2(C)[C@H]1CC[C@]2(O)C(=O)CO,inactive,0.187 µM (active),inactive,,,,,,,9.9% (inactive),19.1% (inactive),inactive,inactive,inactive,,,inactive,,
COc1ccc(C2(C#N)CCC(C(=O)O)CC2)cc1OC1CCCC1 (stereo not drawn),inactive,inactive,inactive,0.982 (inactive),1.47,0.858,,,,10.1% (inactive),-9.11% (inactive),inactive,inactive,inactive,,,inactive,,
C[C@H](Cn1cnc2c(N)ncnc21)OCP(=O)(O)O,inactive,inactive,inactive,,,,0.368,0.295,0.62,2.65% (inactive),3.87% (inactive),inactive,inactive,inactive,,,inactive,,
O=C(OC1C[C@H]2CC[C@@H](C1)[N+]21CCCC1)C(O)(c1ccccc1)c1ccccc1 (stereo partly drawn),inactive,inactive,inactive,,,,0.286,0.765,0.653,,,6.31 µM (active),2.51 µM (active),,,,,,
O=C(O)c1cn(-c2ccc(F)cc2)c2cc(N3CCNCC3)c(F)cc2c1=O,inactive,inactive,inactive,0.692 (inactive),0.709,0.947,0.863,0.568,0.628,-18.3% (inactive),-17.6% (inactive),,,inactive,,,inactive,,

Compound,Potency [1],Potency [2],Potency [3],Z-AUC [4],"Z-AUC [4, 7]",Z-AUC ([4]; measured here: PEO4 Z-AUC),"z-score [5, 8]","z-score [5, 9]","z-score [5, 10]","activity, negative = inhibition [6, 11]","activity, negative = inhibition [6, 12]",Potency (7G8),Potency (AA1029),Potency (AS120),"activity, negative = inhibition [6, 13]","activity, negative = inhibition [6, 14]",Potency (3D7),Potency ([6]; parasite line A),Potency ([6]; parasite line B)
CNC[C@H](O)c1ccc(O)c(O)c1,13.6 µM (active),19.1 µM (active),21.5 µM (active),0.904 (inactive),1.34,1.03,,,,-8.23% (inactive),3.15% (inactive),inactive,inactive,inactive,,,,,
CC(S)C(=O)NCC(=O)O (stereo not drawn),inactive,inactive,inactive,,,,,,,5.37% (inactive),13.7% (inactive),,inactive,inactive,,,inactive,,
O=C(O)CCNC(=O)c1ccc(N=Nc2ccc(O)c(C(=O)O)c2)cc1,inactive,inactive,inactive,,,,1.03,0.51,0.488,4.07% (inactive),9.54% (inactive),inactive,inactive,inactive,,,inactive,,
CCN(CCO)CCCC(C)Nc1ccnc2cc(Cl)ccc12 (stereo not drawn),inactive,inactive,inactive,1.8 (inactive),1.41,1.84,,,,,,,inactive,inactive,,,0.562 µM (active),0.708 µM (active),1 µM (active)
CN(C)C(=O)[C@H](O)[C@H](Cc1ccccc1)NC(=O)c1cc2cc(Cl)ccc2[nH]1,14.8 µM (active),16.6 µM (active),,-0.181 (inactive),0.139,-0.0271,,,,,,,,,,,,,
CCCCC(CC)COC(=O)C(C#N)=C(c1ccccc1)c1ccccc1 (stereo not drawn),inactive,inactive,inactive,,,,,,,,,10 µM (active),,,,,,11.2 µM (active),
c1ccc2[nH]c(-c3cscn3)nc2c1,inactive,inactive,inactive,-1.4 (inactive),-0.204,0.0577,-0.345,0.601,-0.852,,-25.8% (inactive),inactive,inactive,inactive,,,inactive,,
O=C(NC(Cc1cc(=O)[nH]c2ccccc12)C(=O)O)c1ccc(Cl)cc1 (stereo not drawn),inactive,inactive,inactive,-0.00865 (inactive),0.872,1.04,,,,1.94% (inactive),-14.9% (inactive),inactive,inactive,inactive,,,inactive,,
Cc1nc2n(c(=O)c1CCN1CCC(c3noc4cc(F)ccc34)CC1)CCCC2,inactive,inactive,inactive,,,,0.0752,0.441,0.372,8.34% (inactive),15.8% (inactive),10 µM (active),inactive,inactive,,,inactive,,
Cc1cc(=O)oc2cc(O)ccc12,inactive,inactive,inactive,0.0735 (inactive),0.832,0.848,,,,,,inactive,inactive,,,,,,
CC1=C(C(=O)O)N2C(=O)[C@@H](NC(=O)[C@H](N)C3=CCC=CC3)[C@H]2SC1,inactive,inactive,inactive,,,,1.56,0.465,0.657,,,,,,,,,,
COC(=O)C1=C(C)NC(C)=C(C(=O)OCCCN2CCC(c3ccccc3)(c3ccccc3)CC2)C1c1cccc([N+](=O)[O-])c1 (stereo not drawn),inactive,inactive,inactive,0.516 (inactive),0.68,0.403,,,,,,2 µM (active),4.47 µM (active),2.82 µM (active),,,2.82 µM (active),4.47 µM (active),6.31 µM (active)
CCCS(=O)c1ccc2nc(NC(=O)OC)[nH]c2c1 (stereo not drawn),23.5 µM (active),18.7 µM (active),,-0.279 (inactive),-0.314,0.468,,,,,,,,,,,,,
Cc1cc2c(s1)Nc1ccccc1N=C2N1CCN(C)CC1,inactive,inactive,inactive,-0.767 (inactive),-0.886,-0.45,0.52,0.714,0.593,6.07% (inactive),8.04% (inactive),,inactive,inactive,,,inactive,,
C=CCc1cc(OC)c(O)c(C(=O)NCCO)c1,inactive,inactive,inactive,,,,0.957,0.641,1.25,6.75% (inactive),10.3% (inactive),inactive,inactive,inactive,,,inactive,,
O=C(O)c1cccc(-c2noc(-c3ccccc3F)n2)c1,inactive,inactive,inactive,,,,,,,-1.01% (inactive),10.4% (inactive),inactive,inactive,inactive,,,inactive,,
O=Nc1c(-c2c(O)[nH]c3cc(Br)ccc23)[nH]c2ccccc12,20.9 µM (active),3.72 µM (active),,-0.607 (inactive),-0.18,-0.803,,,,,,,,,,,,,
Nc1nc(Cl)nc2c1ncn2[C@H]1C[C@H](O)[C@@H](CO)O1,inactive,5.26 µM (active),4.18 µM (active),-0.756 (inactive),-0.859,-0.649,,,,-3.94% (inactive),14.5% (inactive),inactive,inactive,inactive,,,inactive,,
